BRCT inh green – qHTS Assay for Inhibitors of BRCT-Phosphoprotein Interaction (Green Fluorophore) | Breast cancer type 1 susceptibility protein (Homo sapiens), P38398 | BRCA1 BRCT-phosphopeptide binding, green fluorescence polarization | Potency, µM (titrated, usually from 76.9 µM), for the others: at the top dose activity change, negative = inhibition, most hits filed as inhibitors | 75,000 compounds, 0.05% hits;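 also: potency is read from the fitted curve at half-maximal effect; plate controls were peptide without protein for full effect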
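Compounds were incubated for 12 min at room temperature with a complex of 100 nM fluorescein-tagged pBACH1 decapeptide and 250 nM His-tagged BRCT protein. Buffer was phosphate pH 7.3 with EDTA, DTT and Tween 20. Disruption of binding lowers the polarization signal.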
DNA Pol III inh – qHTS Assay for Inhibitors of DNA Polymerase III Holoenzyme System; reconstituted DNA polymerase III holoenzyme replication, biochemical; Potency, µM (highest dose often 57.1 µM), for inactives: top-dose activity change, negative = inhibition; 71,000 compounds, 0.25% hits; also: potency is read from the fitted curve at half-maximal effect; % is scaled to controls: 0 for no effect and ±100 for the full control effect
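Reconstituted *E. coli* holoenzyme (0.35 nM Pol III, 1 nM beta, 154 nM SSB, 2 nM primase) was preincubated with compound for 15 min at RT. Synthesis on 1.4 nM ssM13Gori ran 35 min, then was stopped with PicoGreen/EDTA and read as dsDNA fluorescence.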
IMPase inh – qHTS Assay for Identifying the Cell-Membrane Permeable IMPase Inhibitors. Inositol monophosphatase 1 (Rattus norvegicus), P97697. CHO-M1 cells, IP1 accumulation, HTRF TR-FRET ratio. inhibition (IP1 accumulation), % at 46.1 µM. 120,000 tested, under 10 active; active = well fitted curve in the direction sought with a large enough effect in the signal ratio, not every such curve was filed as active; inconclusive = small, poorly fitted or top-dose-only effect, or a change in a side signal; inactive = no such curve, though single readings can be large or run the other way; the % refers to the signal ratio;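 also: cells stimulated with carbachol in lithium chloride buffer; plate controls were DMSO basal wells for no effect and reference inhibitor wells for full effect; higher means more IMPase inhibition seen as more IP1 and lower FRET ratio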
Target sequence (P97697 whole entry, looked up): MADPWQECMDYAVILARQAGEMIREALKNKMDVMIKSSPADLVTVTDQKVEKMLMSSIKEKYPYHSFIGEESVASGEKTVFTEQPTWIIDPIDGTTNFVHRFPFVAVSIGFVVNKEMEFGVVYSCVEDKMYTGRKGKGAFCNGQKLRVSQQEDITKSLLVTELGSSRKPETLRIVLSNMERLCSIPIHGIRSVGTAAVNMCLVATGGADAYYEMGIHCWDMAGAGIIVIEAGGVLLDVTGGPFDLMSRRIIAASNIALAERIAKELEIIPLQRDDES
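Seeded CHO-M1 cells were dosed with compound at up to 46 uM, stimulated with carbachol for 30 min, then lysed in IP-One detection reagents. Higher IP1 lowers the TR-FRET signal.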
Hsp90 Hop PPI – qHTS Assay for Disrupters of an Hsp90 Co-Chaperone Interaction. AlphaScreen TPR2A-His6 binding biotin-Hsp90 C-terminal peptide. Potency, µM (doses to about 57 µM), inactives show at the highest dose activity change, negative = inhibition. 71,000 compounds, 0.44% hits. AID 595, 2007; active = well fitted curve in either direction with a large enough effect; inconclusive = small, poorly fitted or top-dose-only effect, or another doubt; also: potency is read from the fitted curve at half-maximal effect; % is scaled to controls: 0 for no effect and ±100 for the full control effect
BRCT PPI red – qHTS Assay for Inhibitors of BRCT-Phosphoprotein Interaction (Red Fluorophore). AID 892, 2007. BRCT-phosphopeptide binding, red fluorescence polarization. 75,000 compounds, 0.03% hits. Potency, µM (titrated, usually from 76.9 µM), inactives show top-dose activity change, negative = inhibition, most hits filed as inhibitors; also: % is scaled to controls: 0 for no effect and ±100 for the full control effect
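Rhodamine-labelled pBACH1 10-mer (100 nM) bound to BRCT domain (100 nM) at pH 7.3; compounds incubated 12 min room temperature, polarization read. Free peptide defines full inhibition; unlabelled decapeptide titrated as control.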
TsaE inh – qHTS Assay for Inhibitors of YjeE; Potency, µM; 71,000 compounds, 0.05% hits; purified YjeE enzyme, qHTS inhibition assay; tRNA threonylcarbamoyladenosine biosynthesis protein TsaE (Escherichia coli (strain …
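Purified YjeE (10 uM) with BODIPY Texas Red-labeled ADP probe (2 uM); compounds pin-transferred, 15 min at room temperature. Binding inhibition read as decreased fluorescence polarization; ADP titration as control.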
Hsp90-TPR2A inh – Confirmation Concentration-Response Assay and Counterscreen for Disrupters of an Hsp90 Co-Chaperone Interaction. AlphaScreen TPR2A-His6 / biotin-Hsp90 peptide binding. 45 compounds, 100% hits. activity, negative = inhibition, % at 40 µM or 46 µM, hits read low. AID 632, 2007. shares compounds with Hsp90 Hop PPI;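 active = compound lowering the Hsp90 and TPR2A binding signal, whether or not the linker counterscreen also flagged it as an artifact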
Numbers without * were called inactive; i = inactive; ? = inconclusive; . = no result shown; + = active, no number; ! = not confirmed by another sample; [ ] = dose if it differs, or a comment. The full list was thinned out, with hits kept by preference. Unless noted, calls follow the shape of the dose curve; as a rule, active = well fitted curve in the direction sought with a large enough effect; inconclusive = small, poorly fitted or top-dose-only effect, or another doubt; inactive = no such curve, though single readings can be large; an effect the other way counts as inactive or inconclusive.

SMILES | BRCT inh green | DNA Pol III inh | IMPase inh | Hsp90 Hop PPI | BRCT PPI red | TsaE inh | others
CC(C)(C)[C@@]1(O)C[C@@H]2OC(=O)C[C@@]23C(=O)O[C@H]2OC(=O)[C@@H](O)[C@]231 | . | -3% | . | 1% | . | i
O=c1cccc2n1C[C@@H]1C[C@H]2CN2CCCC[C@H]12 | . | -2% | . | 0% | . | i
CCOC(=O)c1ccc(NC(=O)c2c(O)[nH]c(=O)[nH]c2=O)cc1 | 13µM* | i | 4 | -4% | -2% | i
Cc1ccccc1-n1c(C)cc(/C=C2/C(=O)NC(=O)N(Cc3ccco3)C2=O)c1C | . | . | 9 | . | . | .
COc1cc2c(cc1O)CCN[C@H]2C | . | -1% | . | -2% | . | i
O=C(O)/C=C\c1ccc[c]([Sb](=[O])([OH])[OH])c1 | -22%[15.4 µM] | 0.2µM* | . | -8%[11 µM] | 31%[15.4 µM] | i
Cc1nc2c(=O)n(C)c(=O)nc-2n(C)n1 | . | . | 11 | . | . | . | Hsp90-TPR2A inh=+
Oc1cccc2cccnc12 | 0%[15.4 µM] | -13%[11.4 µM] | . | 10µM*! | 2%[15.4 µM] | i
C=C[C@@H]1CN2CC[C@H]1C[C@H]2[C@@H](O)c1ccnc2ccccc12 | . | -4% | . | 1% | . | i
[Cl-].[Cl-].[Hg+2] | -10% | 32µM* | . | 0% | 1% | i
C[C@@H]1O[C@H](O[C@H]2C[C@@H](O)[C@]3(CO)[C@H]4[C@H](O)C[C@]5(C)[C@@H](C6=CC(=O)OC6)CC[C@@]5(O)[C@H]4CC[C@]3(O)C2)[C@@H](O)[C@H](O)[C@H]1O | . | -3% | . | -5% | . | i
CCCCCC[C@H]1C(=O)O[C@@H](C)[C@H](NC(=O)c2cccc(NC=O)c2O)C(=O)O[C@@H](C)[C@@H]1OC(=O)CC(C)C | . | -1% | . | -8% | . | i
CCn1nc(-c2ccccc2)nc2c(=O)n(C)c(=O)nc1-2 | -2% | 0% | 6 | 1.3µM* | -1% | i | Hsp90-TPR2A inh=+
C[n+]1c(/C=C\c2ccc(O)c3ncccc23)[se]c2ccccc21 | -2%[15.4 µM] | -8%[11.4 µM] | . | 3.2µM* | 5%[15.4 µM] | i
CCN(CC)C(=O)N[C@@H]1C=C2c3cccc4[nH]cc(c34)C[C@@H]2N(C)C1 | . | -2% | . | -13% | . | i
COc1cccc2c1C(=O)c1c(O)c3c(c(O)c1C2=O)C[C@](O)(/C(C)=N\O)C[C@@H]3O[C@H]1C[C@H](N)[C@@H](O)[C@H](C)O1 | 5%[15.4 µM] | 1µM* | . | -5%[11 µM] | ? | i
CN(N=O)c1cc(O)ccc1O | ? | 3.2µM* | 8 | ? | 32µM* | 100µM*
CCN1C[C@@]2(COC(=O)c3ccccc3N3C(=O)C[C@H](C)C3=O)CC[C@H](OC)[C@@]34[C@@H]5CC6[C@@H](OC)C[C@@](O)([C@H]5[C@H]6OC)C(O)([C@@H]13)[C@@H](OC)[C@H]24 | . | 5% | . | -4% | . | i
NNc1c(C(N)=O)c2c(N)ncnc2n1[C@@H]1O[C@H](CO)[C@@H](O)[C@@H]1O | . | -3%[11.4 µM] | . | -4%[11 µM] | . | i
CCOC(=O)C1CCN(/C=C2/C(=O)NC(=O)N(Cc3ccco3)C2=O)CC1 | -2% | 7.9µM* | 2 | -14% | -1% | i
Clc1ccc(C(c2ccc(Cl)cc2)C(Cl)Cl)cc1 | 2% | 2% | . | 32µM* | 1% | i
Cn1nc(-c2ccccc2)nc2c(=O)n(C)c(=O)nc1-2 | . | . | . | . | . | . | Hsp90-TPR2A inh=+
Brc1ccc(Oc2cc(Br)c(Br)cc2Br)c(Br)c1 | -1% | -4% | . | 32µM*! | 1% | i
C[n+]1c2cc(N)ccc2cc2ccc(N)cc21 | 1.3µM* | . | . | . | -8% | .
C[C@H]1CC[C@]2(NC1)O[C@@H]1C[C@@H]3[C@@H]4CC=C5C[C@H](O)CC[C@@]5(C)[C@H]4CC[C@@]3(C)[C@H]1[C@@H]2C | . | -1% | . | -4% | . | i
SMILES | BRCT inh green | DNA Pol III inh | IMPase inh | Hsp90 Hop PPI | BRCT PPI red | TsaE inh | others
CCCCc1ccc(C(=O)O)nc1 | 0% | 1% | -2 | 2.5µM* | 0% | i
CC[C@H]1[C@@H]2C[C@@H]3[C@@H]4N(C)c5ccccc5[C@@]45C[C@@H]([C@H]2[C@@H]5O)N3[C@@H]1O | . | -8% | . | -1% | . | i
Clc1ccc(C(c2ccc(Cl)cc2)C(Cl)(Cl)Cl)cc1 | 1% | 5% | . | 27% | -2% | i
[Cd+2].[Cl-].[Cl-] | -3% | 0.063µM* | . | -10% | 0% | ?
CN(C(=O)Oc1cccc2cccnc12)c1ccccc1 | -2% | . | -2 | . | 0% | .
C=C(C)[C@H]1[C@H]2OC(=O)[C@@H]1[C@]1(O)C[C@H]3O[C@]34C(=O)O[C@H]2[C@]14C | . | -3% | . | ? | . | i
CC(C)[C@@]1(NC(=O)[C@@H]2C=C3c4cccc5[nH]cc(c45)C[C@@H]3N(C)C2)O[C@]2(O)[C@H]3CCCN3C(=O)[C@H](Cc3ccccc3)N2C1=O | . | 0% | . | -28% | . | i
